Compounds with a hit are over-represented: about 21% of the library has one in this group of screens.
DT40 TDP1 CPT = growth inhibition of DT40 Tdp1-/-;hTDP1 cells with camptothecin (screen for TDP1 inhibitors); Potency, µM (series often up to 46.2 µM), for the others: at the top dose activity change, negative = growth inhibition, most hits filed as inhibitors; chicken DT40 Tdp1-/-;hTDP1 cells + 20 nM CPT, ATP luminescence, 48 h; hit rate 12% among 420,000; AID 686979; also: potency is read from the fitted curve at half-maximal effect; nearly all actives have a fitted effect of over 55% in size
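Chicken DT40 Tdp1-/- cells complemented with human TDP1, 400 cells/well, exposed to compounds plus 20 nM camptothecin for at least 48 h at 37 C; viability read as ATP content by CellTiter-Glo luminescence.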
DT40 TDP1 no CPT = qHTS for Inhibitors of human tyrosyl-DNA phosphodiesterase 1 (TDP1): qHTS in cells in absence of CPT | DT40 Tdp1-/- hTDP1 cells, no CPT, ATP luminescence, 48 h | Potency, µM (doses to about 46.2 µM), inactives show at the highest dose activity change, negative = growth inhibition, actives largely listed as inhibitors | hit rate 15% among 420,000 | AID 686978, 2013; also: potency is read from the fitted curve at half-maximal effect; nearly all actives have a fitted effect of over 55% in size
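Growth kinetics read by CellTiter-Glo luminescence after ≥48 hr at 37 °C. Cells: DT40 Tdp1-/- stably carrying human TDP1, 400 per well, compound exposure in the absence of CPT (DMSO vehicle).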
RORg inh = ROR gamma (mouse) transcription inhibition; P51450; Drosophila S2 Gal4-RORgamma UAS-luciferase reporter, 20 h; Potency, µM (highest dose often 53.6 µM), for inactives: top-dose activity change, negative = inhibition, hits mostly inhibitors; hit rate 5.4% among 310,000; AID 2551; also: potency is read from the fitted curve at half-maximal effect; nearly all actives have a fitted effect of over 60% in size
Target sequence (P51450 whole entry, looked up, the tested form may be a part): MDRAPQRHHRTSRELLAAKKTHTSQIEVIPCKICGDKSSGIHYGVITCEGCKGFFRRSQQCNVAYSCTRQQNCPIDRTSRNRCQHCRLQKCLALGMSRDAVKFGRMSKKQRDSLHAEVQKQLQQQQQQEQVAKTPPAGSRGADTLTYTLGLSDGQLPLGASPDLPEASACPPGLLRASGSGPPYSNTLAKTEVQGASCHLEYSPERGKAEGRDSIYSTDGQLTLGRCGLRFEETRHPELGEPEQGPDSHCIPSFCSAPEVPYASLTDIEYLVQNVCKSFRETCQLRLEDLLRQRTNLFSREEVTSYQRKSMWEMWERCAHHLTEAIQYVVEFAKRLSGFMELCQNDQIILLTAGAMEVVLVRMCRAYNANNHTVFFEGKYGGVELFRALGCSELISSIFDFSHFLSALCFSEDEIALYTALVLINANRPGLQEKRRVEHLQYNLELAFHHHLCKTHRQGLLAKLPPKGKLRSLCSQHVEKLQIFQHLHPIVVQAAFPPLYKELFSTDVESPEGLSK
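Compounds are pin-transferred onto Drosophila Schneider cells expressing a copper-inducible Gal4–ROR gamma transactivation domain fusion. After 1 hr, copper sulfate is added to 700 uM final; luciferase is read 20 hr later.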
IL-1B inflam inh = inhibitors of inflammasome signaling (IL-1 beta secretion). THP-1 LPS/ATP IL-1B secretion, AlphaLISA, 16 h; hits give low values. activity change, % at 57.5 µM. hit rate 4.7% among 360,000. AID 743279; in the data active = activity change below about -50%; inconclusive = mostly about -30% to -49%
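Secreted IL-1B measured by AlphaLISA bead assay after 16 h compound exposure of THP-1 cells; compounds (final up to 57.5 uM) added 1 h before LPS (250 ng/mL) and ATP (1.25 mM) stimulation; lower signal means less secretion.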
Gal4-VP16 FLuc = inhibits Gal4-VP16 luciferase reporter, ROR gamma counter-screen | Drosophila S2 Gal4-VP16 UAS-luciferase, luminescence, 20 h | Potency, µM (doses to about 53.6 µM), without a hit: top-dose activity, negative = inhibition, usual class: inhibitors | hit rate 3.5% among 310,000 | AID 2546;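 also: Gal4-VP16 expression switched on by copper sulfate through the metallothionein promoter; potency is read from the fitted curve at half-maximal effect; nearly all actives have a fitted effect of over 50% in size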
ELG1 DNA repair = inhibitors of ELG1-dependent DNA repair in HEK293T cells | HEK293T ELG1-luciferase reporter, luminescence, 16 h; DNA damage induced by 5-fluorouridine | Potency, µM (highest dose often 46.1 µM), for the others: top-dose activity change, negative = inhibition, usual class: inhibitors | hit rate 2.3% among 330,000 | AID 504467; also: potency is read from the fitted curve at half-maximal effect; nearly all actives have a fitted effect of over 55% in size
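Reporter activity after DNA damage by 5-fluorouridine is monitored. Compound-treated cells incubate 16 hr at 37 °C, then ONE-Glo is added for 30 min before luminescence reading.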
Active calls of the source: *. Unless noted, calls follow the shape of the dose curve; as a rule, active = well fitted curve in the direction sought with a large enough effect; inconclusive = small, poorly fitted or top-dose-only effect, or another doubt; inactive = no such curve, though single readings can be large; an effect the other way counts as inactive or inconclusive. % is scaled to controls: 0 for no effect and ±100 for the full control effect.

For CCN(C(=O)c1ccccc1F)c1nc(-c2ccc(OC)cc2)cs1 the results were DT40 TDP1 CPT 20.6µM*, DT40 TDP1 no CPT 20.6µM*, RORg inh inconclusive, IL-1B inflam inh 0.0, Gal4-VP16 FLuc -9.8% and ELG1 DNA repair inconclusive.
O=C(Nc1cccc(Cl)c1)c1ccc2nc(Cc3ccccc3)oc2c1 was read as DT40 TDP1 CPT 20.6µM* and DT40 TDP1 no CPT 20.6µM*.
`CCOC(=O)C1CCN(CC(=O)Nc2c(C(=O)OC)[nH]c3ccc(Cl)cc23)CC1` gave DT40 TDP1 CPT 23.1µM*, DT40 TDP1 no CPT 10.3µM*, RORg inh inconclusive, IL-1B inflam inh 6.9, Gal4-VP16 FLuc 10µM* and ELG1 DNA repair 20.6µM*.
`NC(CCC(=O)N[C@@H](CS)C(=O)NCC(=O)O)C(=O)O` (stereo partly specified) gave RORg inh -16.4% and Gal4-VP16 FLuc -2.2%.
CCc1ccccc1Nc1cc(C(=O)NCc2ccc(C)cc2)c2ccccc2n1 was read as DT40 TDP1 CPT 20.6µM* and DT40 TDP1 no CPT inconclusive.
O=C(NCC1CCCO1)/C(=C/c1ccccc1F)NC(=O)c1ccccc1 (stereo unspecified) was read as DT40 TDP1 CPT 5.4%, DT40 TDP1 no CPT -4.2%, RORg inh -6.9%, IL-1B inflam inh -7.6, Gal4-VP16 FLuc 0.6% and ELG1 DNA repair 23.4%.
CC1=C(C(=O)N(C(C)C)C(C)C)CC(CC(=O)NC2CC2)C(=O)N1Cc1ccc(C(C)(C)C)cc1 (stereo unspecified) was read as DT40 TDP1 CPT inconclusive, DT40 TDP1 no CPT 29.1µM* and IL-1B inflam inh -0.3.
For Cc1ccc2c(c1)cc1c(=O)n(Cc3ccc(Cl)cc3)nc(C)n12 the results were DT40 TDP1 CPT -19.2% and DT40 TDP1 no CPT -12.3%.
Screening CCOC(=O)c1c(-c2cccs2)csc1NC(=O)c1ccncc1 returned DT40 TDP1 CPT -25.9%, DT40 TDP1 no CPT inconclusive, RORg inh -6.9%, IL-1B inflam inh -14.1, Gal4-VP16 FLuc 0.4% and ELG1 DNA repair inconclusive.
For Cc1ccc(NC(=O)COC(=O)c2ccco2)cc1S(=O)(=O)N1CCCCC1 the results were DT40 TDP1 CPT -12.7%, DT40 TDP1 no CPT -25.0% and IL-1B inflam inh 9.0.
`COCCN1C(=O)N(c2ccc(OC)cc2)C(=O)C1CC(=O)Nc1cccc(F)c1` (stereo unspecified) gave DT40 TDP1 CPT -8.6%, DT40 TDP1 no CPT 1.7%, RORg inh -22.1%, IL-1B inflam inh 0.0, Gal4-VP16 FLuc 1.6% and ELG1 DNA repair -5.1%.
O=C(CN1C(=O)C2(SCC(=O)N2c2ccc(F)c(F)c2)c2ccccc21)Nc1ccccc1F (stereo unspecified) was read as DT40 TDP1 CPT -12.2% and DT40 TDP1 no CPT -20.1%.
Screening COC(=O)c1c(-c2cccs2)csc1NC(=O)c1ccc(C)cc1 returned DT40 TDP1 CPT 3.7% and DT40 TDP1 no CPT inconclusive.
For CN(Cc1ccccc1)C(=O)c1ccco1 the results were DT40 TDP1 CPT -17.3%, DT40 TDP1 no CPT 8.0%, RORg inh 7.4%, IL-1B inflam inh -5.7, Gal4-VP16 FLuc -8.6% and ELG1 DNA repair 20.4%.
`COc1cc(/C=C(\C#N)c2nc3ccccc3n2C)cc(OC)c1O` gave DT40 TDP1 CPT inconclusive, DT40 TDP1 no CPT -7.6%, RORg inh 2.5%, IL-1B inflam inh 6.8, Gal4-VP16 FLuc -10.5% and ELG1 DNA repair inconclusive.
Screening Oc1cccc(-c2nc3c4c(ncn3n2)-c2ccccc2CC42CCCC2)c1 returned DT40 TDP1 CPT 18.4µM*, DT40 TDP1 no CPT 18.4µM*, RORg inh inconclusive, IL-1B inflam inh inconclusive, Gal4-VP16 FLuc 25.1µM* and ELG1 DNA repair 8.2µM*.
`CC(=N\NC(=O)c1ccc([N+](=O)[O-])cc1)/C(=N/O)C(=O)Nc1ccccc1` gave DT40 TDP1 CPT inconclusive, DT40 TDP1 no CPT inconclusive, RORg inh 3.98µM*, IL-1B inflam inh -5.9, Gal4-VP16 FLuc 6.31µM* and ELG1 DNA repair inconclusive.
Screening O=S(=O)(NC1CC1)c1ccc(S(=O)(=O)N(Cc2ccccn2)C2CC2)cc1 returned DT40 TDP1 CPT -27.6%, DT40 TDP1 no CPT inconclusive, RORg inh 22.7%, IL-1B inflam inh 5.6, Gal4-VP16 FLuc 2.9% and ELG1 DNA repair -2.7%.
Screening CC(C)(C)c1ccc(OCC(=O)NCC2(N3CCOCC3)CCCCC2)cc1 returned DT40 TDP1 CPT 13µM* and DT40 TDP1 no CPT 16.4µM*.
COc1ccc(C(CCNCc2ccccc2)c2ccc(F)cc2)cc1 (stereo unspecified) was read as DT40 TDP1 CPT inconclusive, DT40 TDP1 no CPT inconclusive, RORg inh -6.1%, IL-1B inflam inh -5.6, Gal4-VP16 FLuc -7.5% and ELG1 DNA repair 13.6%.
`Cc1ccc(C)c(NC(=O)CCCn2c(C)c3cnn(-c4ccccc4)c(=O)c3c2C)c1` gave DT40 TDP1 CPT 18.4µM* and DT40 TDP1 no CPT inconclusive.
Screening CCN(CC(=O)NCc1ccc(F)cc1)C(=O)c1ccc(Cl)cc1 returned DT40 TDP1 CPT -15.8%, DT40 TDP1 no CPT 2.5%, RORg inh 1.8%, IL-1B inflam inh -5.9, Gal4-VP16 FLuc -8.4% and ELG1 DNA repair -7.3%.
For O=C1NC[C@H](Cc2ccccc2)N(C[C@H]2CCCN2C[C@H](Cc2ccccc2)N2C[C@H](Cc3ccccc3)N(CC3CCCCCC3)C(=O)C2=O)C1=O the results were DT40 TDP1 CPT inconclusive, DT40 TDP1 no CPT 16.4µM* and IL-1B inflam inh -68.6*.
`Cc1ccc(NC(=O)CCCCCCCCCCC2COCCO2)c(C)c1` (stereo unspecified) gave DT40 TDP1 CPT 20.6µM*, DT40 TDP1 no CPT 18.4µM*, RORg inh 12.6%, IL-1B inflam inh 1.2, Gal4-VP16 FLuc 1.4% and ELG1 DNA repair -0.6%.
For CSc1nc2ccc(NS(=O)(=O)c3cccc(Cl)c3Cl)cc2s1 the results were DT40 TDP1 CPT -3.0%, DT40 TDP1 no CPT inconclusive, RORg inh 22.2%, IL-1B inflam inh inconclusive, Gal4-VP16 FLuc 2.7% and ELG1 DNA repair 3.9%.
O=C(/C=C/c1cccc(F)c1)NC1CCN(Cc2ccccc2)CC1 was read as DT40 TDP1 CPT -13.0%, DT40 TDP1 no CPT inconclusive, RORg inh 7.0%, IL-1B inflam inh -12.6, Gal4-VP16 FLuc 3.6% and ELG1 DNA repair -9.2%.
`S=C(NCc1ccccc1)Nc1nccs1` gave DT40 TDP1 CPT 5.17µM*, DT40 TDP1 no CPT 4.61µM*, RORg inh 0.891µM*, IL-1B inflam inh 51.1, Gal4-VP16 FLuc 1.26µM* and ELG1 DNA repair 12.9%.
`C#CCOCCOCCOCCNc1nc(N2CCN(C(=O)CCCCCCCCCCNC(=O)Cn3cc(C[C@@H](C)O)nn3)CC2)nc(N2CCN(C(=O)CCCCCCCCCCNC(=O)[C@@H](CCSC)n3cc(CCO)nn3)CC2)n1` gave DT40 TDP1 CPT inconclusive, DT40 TDP1 no CPT 10.3µM*, IL-1B inflam inh 1.7 and ELG1 DNA repair -28.7%.
Screening COc1ccccc1N1CCN(S(=O)(=O)CCNC(=O)Cc2ccc(Cl)cc2)CC1 returned DT40 TDP1 CPT inconclusive and DT40 TDP1 no CPT 23.1µM*.
Cc1ccc(NCc2cccn2-c2nnc(N3CCCCCC3)s2)cc1 was read as DT40 TDP1 CPT inconclusive and DT40 TDP1 no CPT 16.4µM*.
